TIM10 inh – growth inhibitors of isogenic TIM10 control yeast, primary screen, counter-screen for tim10-1 yeast inhibitor project, luminescence, uHTS. S. cerevisiae TIM10 strain growth, BacTiter-Glo luminescence, 24 h. inhibition, % at 10 µM. actives 1.4% (n = 330,000);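 active means inhibition of 40% or more at the single tested concentration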;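 further: wild-type TIM10 isogenic control strain grown at permissive 25 °C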
V-ATPase pHluor – regulators of yeast V-ATPase proton pumping, primary screen, pHLuorin cytosolic pH fluorescence. S. cerevisiae. actives 0.37% (n = 350,000). response, % at 10 µM; in the data active means response mostly above about 7.3%, no sharp cut-off; inactive means mostly below about 5.4%; further: actives read high
NALP1 inh – NALP1 inflammasome inhibitors in reconstituted yeast, colorimetric, S. cerevisiae, triplicate retest. S. cerevisiae NALP1/ASC/caspase-1 growth, X-gal OD620, 72 h. inhibition, % at 10 µM. AID 2071, 2009. actives 0.61% (n = 280,000); in the data active means inhibition mostly above about 24%, no sharp cut-off; inactive means mostly below about 32%
NALP3 yeast inh – NALP3 inflammasome inhibitors in reconstituted yeast, primary screen, luminescence, uHTS. Yeast reconstituted NLRP3/ASC/caspase-1, beta-gal luminescence, 24 h. inhibition, % at 10 µM. actives 0.39% (n = 330,000);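 active means inhibition of 50% or more; inactive means inhibition below 50%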
tim23-1 inh – growth inhibitors of tim23-1 mutant yeast, primary screen, luminescence, uHTS; actives 1.3% (n = 330,000); AID 463212, 2010; inhibition, % at 20 µM; S. cerevisiae tim23-1 growth, BacTiter-Glo luminescence, 24 h;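 active means growth inhibition of the mutant yeast at or above 50%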;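 further: temperature-sensitive mutant grown at 25 °C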
tim10-1 inh – growth inhibitors of tim10-1 mutant yeast, primary screen, luminescence, uHTS; actives 2.2% (n = 330,000); S. cerevisiae tim10-1 ts strain growth, BacTiter-Glo, 24 h; inhibition, % at 20 µM;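 active means inhibition of at least 40%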;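 further: mutant grown at 25 °C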
Hits are given with their value. Shown are actives, neighbours in structure and some others; about 4.2% of the full set was active somewhere.

How did CCOc1ccccc1NC(=O)c1ccc(S(=O)(=O)N(C)C)cc1 do in these assays?
TIM10 inh: inactive; V-ATPase pHluor: inactive; NALP1 inh: 40.9; NALP3 yeast inh: inactive; tim23-1 inh: inactive; tim10-1 inh: inactive

What do the screens show for `COC(=O)C(Nc1nccs1)(OC)C(F)(F)F` (configuration not stated)?
TIM10 inh: inactive; V-ATPase pHluor: 17; NALP1 inh: inactive; NALP3 yeast inh: inactive; tim23-1 inh: inactive; tim10-1 inh: inactive

What do the screens show for `Cc1ccc(C)n1-c1sc2c(c1C#N)CCC(C)C2` (configuration not stated)?
TIM10 inh: inactive; V-ATPase pHluor: inactive; NALP1 inh: 35; NALP3 yeast inh: inactive; tim23-1 inh: inactive; tim10-1 inh: inactive

What do the screens show for `COCCNC(=O)c1cc2nc3c(c(C(F)(F)F)n2n1)CCc1ccccc1-3`?
TIM10 inh: inactive; V-ATPase pHluor: inactive; NALP1 inh: 30; NALP3 yeast inh: inactive; tim23-1 inh: inactive; tim10-1 inh: inactive

Results for Cc1ccc(S(=O)(=O)N[C@H](C(=O)N2CCC(C(=O)N[C@@H](CCC(N)=O)C(=O)O)CC2)C(C)C)cc1 ?
TIM10 inh: inactive; V-ATPase pHluor: inactive; NALP1 inh: inactive; NALP3 yeast inh: inactive; tim23-1 inh: inactive; tim10-1 inh: inactive

Results for COc1cc(N=c2ssnc2Cl)cc(OC)c1OC ?
TIM10 inh: inactive; V-ATPase pHluor: inactive; NALP1 inh: inactive; NALP3 yeast inh: inactive; tim23-1 inh: inactive; tim10-1 inh: inactive

What do the screens show for `CC(=O)N1CCN(c2ccc(C(N)=O)cc2[N+](=O)[O-])CC1`?
TIM10 inh: inactive; V-ATPase pHluor: inactive; NALP1 inh: 32; NALP3 yeast inh: inactive; tim23-1 inh: inactive; tim10-1 inh: inactive

Results for CC(C)(C)c1csc(NC(=O)C2COc3ccccc3O2)n1 (configuration not stated) ?
TIM10 inh: inactive; V-ATPase pHluor: inactive; NALP1 inh: inactive; NALP3 yeast inh: inactive; tim23-1 inh: inactive; tim10-1 inh: inactive

Results for CCCn1c(SCC(=O)NCCc2ccccc2)nnc1C(C)C ?
TIM10 inh: inactive; V-ATPase pHluor: inactive; NALP3 yeast inh: inactive; tim23-1 inh: inactive; tim10-1 inh: inactive

What do the screens show for `COc1ccc(/C=C/C(=O)O/N=C(\N)c2ccccc2)cc1OC`?
TIM10 inh: inactive; V-ATPase pHluor: inactive; NALP1 inh: inactive; NALP3 yeast inh: inactive; tim23-1 inh: inactive; tim10-1 inh: inactive

Results for Cc1cccc(C(=O)OCN2C(=O)c3ccccc3C2=O)c1[N+](=O)[O-] ?
TIM10 inh: inactive; V-ATPase pHluor: inactive; NALP1 inh: inactive; NALP3 yeast inh: inactive; tim23-1 inh: inactive; tim10-1 inh: inactive

How did CCOc1ccc(C(=O)NCC(=O)OCc2c(C)noc2C)cc1OCC do in these assays?
TIM10 inh: inactive; V-ATPase pHluor: 13.1; NALP1 inh: inactive; NALP3 yeast inh: inactive; tim23-1 inh: inactive; tim10-1 inh: inactive

How did CCCCCOc1ccc(Br)cc1CSC(=N)N do in these assays?
V-ATPase pHluor: inactive; NALP1 inh: 52.3

Results for CC(CCc1ccccc1)NC(=O)C1CCN(S(=O)(=O)c2ccc(F)cc2)CC1 (configuration not stated) ?
TIM10 inh: inactive; V-ATPase pHluor: inactive; NALP1 inh: inactive; NALP3 yeast inh: inactive; tim23-1 inh: inactive; tim10-1 inh: inactive

Results for Cn1cc(Br)c(C(=O)N/N=C/c2cc3c(cc2Cl)OCO3)n1 ?
TIM10 inh: inactive; V-ATPase pHluor: inactive; NALP1 inh: inactive; NALP3 yeast inh: inactive; tim23-1 inh: inactive; tim10-1 inh: inactive

Results for Cc1cc2ccccn2c1C(=O)c1cccc([N+](=O)[O-])c1 ?
TIM10 inh: inactive; V-ATPase pHluor: inactive; NALP1 inh: inactive; NALP3 yeast inh: inactive; tim23-1 inh: inactive; tim10-1 inh: inactive

How did CCN(CC(=O)Nc1ccccc1OC)C(=O)c1ccc(NS(=O)(=O)c2ccc(C(C)=O)cc2)cc1 do in these assays?
TIM10 inh: inactive; V-ATPase pHluor: inactive; NALP1 inh: 44; NALP3 yeast inh: inactive; tim23-1 inh: inactive; tim10-1 inh: inactive

How did CC1CCCN(S(=O)(=O)c2ccc(NC(=O)C3CC(=O)N(c4ccccc4)C3)cc2)C1 (configuration not stated) do in these assays?
TIM10 inh: inactive; V-ATPase pHluor: 14; NALP1 inh: inactive; NALP3 yeast inh: inactive; tim23-1 inh: inactive; tim10-1 inh: inactive

What do the screens show for `Cc1c(-n2cc(C(=O)O)c(=O)c3cc(F)c(N4CCCC(O)C4)c(F)c32)c(=O)n(-c2ccccc2)n1C` (configuration not stated)?
TIM10 inh: inactive; V-ATPase pHluor: inactive; NALP1 inh: inactive; NALP3 yeast inh: inactive; tim23-1 inh: inactive; tim10-1 inh: inactive

What do the screens show for `COc1ccc(NC(=O)Cc2ccc(Cl)c(Cl)c2)cn1`?
TIM10 inh: inactive; V-ATPase pHluor: inactive; NALP1 inh: inactive; NALP3 yeast inh: inactive; tim23-1 inh: inactive; tim10-1 inh: inactive

What do the screens show for `CSc1c(CC(=O)Nc2ccc(F)cc2)n(Cc2ccccc2)c2ccccc12`?
TIM10 inh: inactive; V-ATPase pHluor: inactive; NALP1 inh: inactive; NALP3 yeast inh: inactive; tim23-1 inh: inactive; tim10-1 inh: inactive

How did O=C(c1cc2cc(Cl)ccc2o1)N1CCCC1 do in these assays?
TIM10 inh: inactive; V-ATPase pHluor: inactive; NALP1 inh: 35; NALP3 yeast inh: inactive; tim23-1 inh: inactive; tim10-1 inh: inactive

What do the screens show for `Cc1cccc(NC(=O)CNC(=O)CSc2nc(N)cc(N)n2)c1C`?
TIM10 inh: inactive; V-ATPase pHluor: inactive; NALP3 yeast inh: inactive; tim23-1 inh: inactive; tim10-1 inh: inactive

Results for O=C(O)C1CC=CCC1C(=O)N1CCN(c2nc(-c3ccccc3Cl)c3cc(Br)ccc3n2)CC1 (configuration not stated) ?
TIM10 inh: inactive; V-ATPase pHluor: inactive; NALP1 inh: 27; NALP3 yeast inh: inactive; tim23-1 inh: inactive; tim10-1 inh: inactive

What do the screens show for `Oc1c(Br)cc(/C=N/Nc2ccc(Cl)nn2)cc1Br`?
TIM10 inh: inactive; V-ATPase pHluor: inactive; NALP1 inh: inactive; NALP3 yeast inh: inactive; tim23-1 inh: inactive; tim10-1 inh: inactive

How did CCOC(=O)c1cnc2c(N=Nc3cccc(Cl)c3)c(N)nn2c1N do in these assays?
NALP1 inh: 83.5

What do the screens show for `CCN(CC)c1ccc(NC(=O)c2cccc(C)c2OC)c(C)c1`?
TIM10 inh: inactive; V-ATPase pHluor: inactive; NALP1 inh: 29.1; NALP3 yeast inh: inactive; tim23-1 inh: inactive; tim10-1 inh: inactive

What do the screens show for `CCC(=O)Nc1nc2c(OC)ccc(OC)c2s1`?
TIM10 inh: inactive; V-ATPase pHluor: inactive; NALP1 inh: inactive; NALP3 yeast inh: inactive; tim23-1 inh: inactive; tim10-1 inh: inactive
